Source: PubChem BioAssay (National Center for Advancing Translational Sciences (NCATS))
Rows were chosen to be rich in hits. Some 7.9% of all compounds tested hit in one or more screens of this group.
SW480 rerep = inducers of DNA re-replication in SW480 colon cancer cells; SW480 DNA re-replication, Hoechst DNA content imaging, 48 h; Potency, µM (titrated, usually from 46.1 µM), inactives show top-dose re-replication activation, hits mostly activators; actives 1.8% (n = 340,000); note: % of control where 0% means no effect; nearly all actives have a fitted effect of over 55% in size
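Hoechst fluorescence of nuclei (405 nm excitation, 500-530 nm emission) measured by plate-scanning imager after 48 hr compound exposure at 37 C; re-replication scored as increased number of nuclei with elevated intensity.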
KB-3-1 tox = KB-3-1 parental cell cytotoxicity; KB-3-1 viability, CellTiter-Glo ATP luminescence, 72 h; Potency, µM (top dose mostly 46.1 µM), usual class: cytotoxic; actives 1.4% (n = 400,000); AID 1347075; note: % is set by controls: 0 for no effect and ±100 for the full control effect; nearly all actives have a fitted effect of over 60% in size
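Here the drug-naive KB-3-1 line serves as comparator for MDR sub-line selectivity; cells received compound titrations, 72 h at 37 °C, then CellTiter-Glo readout.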
KB-V1 cytotox = KB-V1 MDR subline cytotoxicity. KB-V1 MDR cells viability, CellTiter-Glo, 72 h. Potency, µM (highest dose often 46.1 µM), actives largely listed as cytotoxic. actives 3.4% (n = 400,000). AID 1347076; note: % is set by controls: 0 for no effect and ±100 for the full control effect; nearly all actives have a fitted effect of over 60% in size
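Cells of the MDR subline KB-V1 are plated, dosed with compound at multiple concentrations, and incubated 72 h at 37 degrees C; CellTiter-Glo is then added and luminescence read after 10 min.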
HT1080-NT tox = kills 2HG-producing HT-1080-NT fibrosarcoma cells | HT-1080-NT fibrosarcoma viability, CellTiter-Glo ATP luminescence, 48 h | Potency, µM (top dose mostly 46.1 µM), without a hit: top-dose activity, negative = less viability, hits mostly cytotoxic | actives 1.6% (n = 360,000);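 note: NT is the 2HG producing partner of a matched IDH1 knockdown line; 0% = DMSO-treated cells and -100% = media-only wells without cells; nearly all actives have a fitted effect of over 55% in size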
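HT-1080-NT fibrosarcoma cells (2HG-overproducing), 750 cells/well in RPMI with 5% FBS, dosed after 2 h and incubated 48 h at 37C. CellTiter-Glo luminescence normalized to DMSO and no-cell wells; concentration-response curves fitted and classed.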
MCF10A rerep = inducers of DNA re-replication in MCF 10A breast cells | MCF 10A DNA re-replication, Hoechst nuclear intensity, 48 h | Potency, µM (titrated, usually from 46.1 µM), for the others: at the top dose activity, positive = re-replication, hits mostly activators | actives 2.9% (n = 350,000) | AID 624296; note: % of control where 0% means no effect; nearly all actives have a fitted effect of over 50% in size
HT1080 IDH1KD tx = kills HT-1080 cells with IDH1 knockdown; actives 2% (n = 360,000); Potency, µM (series often up to 46.1 µM), for inactives: at the top dose activity, negative = toxicity, actives largely listed as cytotoxic; HT-1080 IDH1 knockdown viability, ATP luminescence, 48 h;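 note: 0% = DMSO wells and -100% = cell-free medium wells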
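In this qHTS, HT-1080 cells depleted of IDH1 are exposed for 48 h at 37 °C to compound titrations. Toxicity is scored from CellTiter-Glo luminescence, with DMSO as full viability and medium alone as none.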
* = called active by the depositor; [ ] = remark or other dose. Calls come from the whole dose curve; as a rule, active = well fitted curve in the direction sought with a large enough effect; inconclusive = small, poorly fitted or top-dose-only effect, or another doubt; inactive = no such curve, though single readings can be large; an effect the other way counts as inactive or inconclusive. Potency is the fitted concentration of half-maximal effect.

Results for Cc1ccc(S(=O)(=O)NC(C)(C)CN2CCNCC2)cc1 ?
SW480 rerep: 21µM*; KB-3-1 tox: inactive; KB-V1 cytotox: inactive; HT1080-NT tox: 10%; MCF10A rerep: inconclusive; HT1080 IDH1KD tx: 8%

What do the screens show for `Cc1noc2ncnc(Sc3ccc(Cl)cc3)c12`?
SW480 rerep: inconclusive; KB-3-1 tox: inconclusive; KB-V1 cytotox: inactive; HT1080-NT tox: inconclusive; MCF10A rerep: 12µM*; HT1080 IDH1KD tx: 4%[9.24 µM]

Results for CCCCCCCCN1[C@@H](CC(=O)OC)c2ccc(/C=C/C(=O)OC)cc2S1(=O)=O ?
KB-3-1 tox: inactive; KB-V1 cytotox: inactive

Results for COc1ccc2c(c1)CCc1c(C(=O)N3CC4(C)CC3CC(C)(C)C4)noc1-2 (centres undefined) ?
SW480 rerep: 2%; KB-3-1 tox: inactive; KB-V1 cytotox: inactive; HT1080-NT tox: inconclusive; MCF10A rerep: inconclusive; HT1080 IDH1KD tx: inconclusive

What do the screens show for `Cc1ccc(C)c(OCCCNCc2ccccc2)c1`?
SW480 rerep: -5%; KB-3-1 tox: inactive; KB-V1 cytotox: inactive; HT1080-NT tox: 1%; MCF10A rerep: 14%; HT1080 IDH1KD tx: -1%

How did NS(=O)(=O)c1ccc(CCNC(=O)COC(=O)CCc2c[nH]c3ccccc23)cc1 do in these assays?
SW480 rerep: -3%; HT1080-NT tox: 0%; MCF10A rerep: 6%; HT1080 IDH1KD tx: -1%

What do the screens show for `COC(=O)C1=C(C)NC(=O)CC1c1ccccc1F` (centres undefined)?
SW480 rerep: inconclusive; KB-3-1 tox: inactive; KB-V1 cytotox: inactive; HT1080-NT tox: -1%; MCF10A rerep: 5.8µM*; HT1080 IDH1KD tx: 5%[9.24 µM]

What do the screens show for `COc1ccc(-c2oc3cccnc3c2/C=C/c2ccc(OC)c(OC)c2)cc1`?
SW480 rerep: 1.6µM*; KB-3-1 tox: inactive; KB-V1 cytotox: inactive; HT1080-NT tox: -12%; MCF10A rerep: inconclusive; HT1080 IDH1KD tx: -6%

How did O=C(Nc1ccccc1[N+](=O)[O-])c1cc(S(=O)(=O)N2CCOCC2)cs1 do in these assays?
SW480 rerep: inconclusive; HT1080-NT tox: -12%; MCF10A rerep: 23µM*; HT1080 IDH1KD tx: -24%

What do the screens show for `COc1ccc(-c2cc(NCc3ccc(C)cc3)n3cnnc3n2)cc1`?
KB-3-1 tox: inactive; KB-V1 cytotox: inactive

Results for Cc1nn(-c2cc(N3CCCCCC3)ccc2[N+](=O)[O-])c(=O)c2ccccc12 ?
SW480 rerep: 11%; KB-3-1 tox: inactive; KB-V1 cytotox: 3.7µM*; HT1080-NT tox: 0%; MCF10A rerep: 12%; HT1080 IDH1KD tx: 11%

What do the screens show for `S=C1NC(c2ccccc2)=NCN1c1ccc(Cl)cc1`?
SW480 rerep: 0%; KB-3-1 tox: inactive; KB-V1 cytotox: inactive; HT1080-NT tox: 9%; MCF10A rerep: 1%; HT1080 IDH1KD tx: 1%

How did Cc1cc(C)cc(OCc2nc3ncc(Br)cc3[nH]2)c1 do in these assays?
SW480 rerep: 5.2µM*; KB-3-1 tox: 1.3µM*; KB-V1 cytotox: 1µM*; HT1080-NT tox: inconclusive; MCF10A rerep: inconclusive; HT1080 IDH1KD tx: inconclusive

What do the screens show for `COc1ccccc1N1CCN(Cc2ccc(C(=O)O)cc2)CC1`?
SW480 rerep: -6%; KB-3-1 tox: inactive; KB-V1 cytotox: inconclusive; HT1080-NT tox: 1%; MCF10A rerep: 10%; HT1080 IDH1KD tx: 2%

What do the screens show for `Cc1ccc(CNc2ncnc3cc(Cl)ccc23)cc1`?
SW480 rerep: -20%; KB-3-1 tox: inconclusive; KB-V1 cytotox: inactive; HT1080-NT tox: inconclusive; MCF10A rerep: 13%; HT1080 IDH1KD tx: 23µM*

How did CCc1cc(/C(Cc2ccccn2)=N\O)c(O)cc1O do in these assays?
SW480 rerep: inconclusive; KB-3-1 tox: inactive; KB-V1 cytotox: inactive; HT1080-NT tox: inconclusive; MCF10A rerep: 0%; HT1080 IDH1KD tx: 13µM*

Results for CCOc1cc(C#N)c(NC(=O)c2cccnc2)cc1OCC ?
SW480 rerep: 5.2µM*; KB-3-1 tox: 0.65µM*; KB-V1 cytotox: inconclusive; HT1080-NT tox: inconclusive; MCF10A rerep: 3.7µM*; HT1080 IDH1KD tx: 5.2µM*

What do the screens show for `CC1CCC2(CC1)NC(=S)N(c1ccccc1)N2` (centres undefined)?
SW480 rerep: -3%; KB-3-1 tox: inactive; KB-V1 cytotox: inactive; HT1080-NT tox: inconclusive; MCF10A rerep: 8%; HT1080 IDH1KD tx: 18µM*

How did CCN1CCN(c2cccc(Nc3nn4c(=O)c5ccccc5nc4s3)c2)CC1 do in these assays?
KB-3-1 tox: inactive; KB-V1 cytotox: inactive

What do the screens show for `CN(C)S(=O)(=O)c1cccc(NC(=O)COc2ccc(S(=O)(=O)N3CCOCC3)cc2Cl)c1`?
SW480 rerep: -7%; KB-3-1 tox: inactive; KB-V1 cytotox: inactive; HT1080-NT tox: -10%; MCF10A rerep: -1%; HT1080 IDH1KD tx: -16%

What do the screens show for `CCOCCCNC(=O)C1CCN(c2nc3ccc(Cl)cc3[nH]2)CC1`?
KB-3-1 tox: inactive; KB-V1 cytotox: inconclusive

How did NC(=O)C1(c2ccccc2)CCC(=O)N1c1ccccc1 (centres undefined) do in these assays?
SW480 rerep: -5%; KB-3-1 tox: inactive; KB-V1 cytotox: inactive; HT1080-NT tox: 17%; MCF10A rerep: -8%; HT1080 IDH1KD tx: 2%

What do the screens show for `CCOCCCNC(=O)c1ccc2c(c1)N=C(CC)c1cc(Br)ccc1S2`?
SW480 rerep: 1.8µM*; KB-3-1 tox: 1µM*; KB-V1 cytotox: 0.52µM*; HT1080-NT tox: inconclusive; MCF10A rerep: inconclusive; HT1080 IDH1KD tx: 0.092µM*

How did O=C(Nc1nc(-c2ccc(F)c(F)c2)cs1)c1ccc(OCC2CCCO2)cc1 (centres undefined) do in these assays?
SW480 rerep: 1%; KB-3-1 tox: inconclusive; KB-V1 cytotox: inconclusive; HT1080-NT tox: inconclusive; MCF10A rerep: -3%; HT1080 IDH1KD tx: inconclusive

How did O=c1c2cc(Br)ccc2[nH]c(=S)n1Cc1ccccn1 do in these assays?
SW480 rerep: -8%; KB-3-1 tox: inactive; KB-V1 cytotox: 16µM*; HT1080-NT tox: 14%; MCF10A rerep: -4%; HT1080 IDH1KD tx: 11%
